About 83,000 compounds went through this panel and 20% of them were active in at least one assay; those are over-represented in the sample as a whole.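 Each cell line was grown in a 96-well plate and treated with one concentration of compound for 48 hours. Values below 10 were considered active.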 Unmarked numbers belong to inactive results. Active and inactive are the calls of the source.

Test systems include HCT-15 colon; HT29 colon; SNB-75 CNS; SNB-19 CNS; U251 CNS; SK-MEL-5 melanoma; UACC-62 melanoma; LOX IMVI melanoma; SK-MEL-28 melanoma; PC-3 prostate.
Holding throughout (assay): NCI-60 one-dose screen, 48 h (100 = growth as untreated, 0 = no growth, -100 = all killed)
What all share (settings): 10 µM unless noted

As to `COc1ccc(C(=O)c2sc3nc4c(cc3c2N)N2CCC4CC2)cc1OC`, the growth is 96.4% with HCT-15 colon; 105% with HT29 colon; 83.9% with SNB-75 CNS; 108% in the test with SNB-19 CNS; 84.9% in the test on U251 CNS; 48.2% in the test on SK-MEL-5 melanoma. For the same compound, the growth was 89.9% with UACC-62 melanoma, 85.4% in the test with LOX IMVI melanoma and 96.1% with SK-MEL-28 melanoma.

As to `COC(=O)[C@@H](NC(=O)c1cn(CCC2CCCCC2)c2ccccc12)C(C)(C)C`, the growth was 59.9% in the test with HCT-15 colon; 69% in the test with HT29 colon; 71.2% with SNB-75 CNS; 97.5% in the test on SNB-19 CNS; 72.6% with U251 CNS; 38.1% with UACC-62 melanoma. In addition, the growth was 54.2% in the test on LOX IMVI melanoma and 85.8% with SK-MEL-28 melanoma.

Take `NC(=O)CNc1ccc([As]=[As]c2ccc(NCC(N)=O)cc2)cc1` (centres undefined): the growth with HCT-15 colon is 44.1%; in the test on HT29 colon, 38.9%; in the test with SNB-75 CNS, 24.5%; in the test on SNB-19 CNS, 48.6%; in the test with U251 CNS, 12%; in the test on SK-MEL-5 melanoma, 23.7%. Besides, the figures for the growth with UACC-62 melanoma, in the test on LOX IMVI melanoma and in the test with SK-MEL-28 melanoma were 26.1%, 26.2% and 74.6%, respectively.

As to `O=C(O)C(O)C(O)C1[O][Sb]([c]2ccc([N+](=O)[O-])cc2)[O]C1CO` (centres undefined), the growth with HCT-15 colon is 95.8%; in the test on HT29 colon, 101%; in the test with SNB-75 CNS it was 99.1%; in the test with SNB-19 CNS it was 94.9%; with U251 CNS, 101%; with SK-MEL-5 melanoma it was 103%. The growth is 91.9% with UACC-62 melanoma, 101% with LOX IMVI melanoma and 106% with SK-MEL-28 melanoma.

Turning to `CC(=O)ONc1ccc([N+](=O)[O-])c(C(F)(F)F)c1`, the growth in the test with HCT-15 colon was 108%; with HT29 colon, 108%; with SNB-75 CNS, 82.9%; in the test with SNB-19 CNS, 107%; in the test on U251 CNS it was 104%; in the test on SK-MEL-5 melanoma, 109%. The figures for the growth in the test on UACC-62 melanoma, with LOX IMVI melanoma and in the test on SK-MEL-28 melanoma were 96.8%, 98.8% and 110%, respectively.

Take `O=C1CCC2(O)[C@@H]3Cc4ccc(O)c5c4[C@]2(CCN3Cc2ccoc2)C1O5` (some centres undefined): the growth in the test with HCT-15 colon is 100%; in the test on HT29 colon it was 102%; in the test with SNB-75 CNS, 85.1%; in the test on SNB-19 CNS, 101%; with U251 CNS, 101%; with SK-MEL-5 melanoma it was 100%. Also, the growth in the test with UACC-62 melanoma was 109%; in the test with LOX IMVI melanoma it was 92.2%; with SK-MEL-28 melanoma, 115%.

As for `CC1(C)N=C(N)N=C(N)N1c1ccc(CCC(=O)Nc2ccc(S(=O)(=O)F)cc2)c(Cl)c1`, the growth with HCT-15 colon was 48%; in the test with HT29 colon it was 15.5%; in the test with SNB-75 CNS, 59.4%; with SNB-19 CNS, 42%; in the test with U251 CNS, 35%; with SK-MEL-5 melanoma, 22.2%. In addition, the growth is 16.9% in the test with UACC-62 melanoma, 15.3% in the test with LOX IMVI melanoma and 50.4% with SK-MEL-28 melanoma.

As to `CC[C@H](NC(=O)[C@H]1CCCCN1C)C(=O)N(C)[C@H](C[C@@H](OC(C)=O)c1nc(C(=O)N[C@@H](Cc2ccccc2)C[C@H](C)C(=O)O)cs1)C(C)C`, the growth in the test with HCT-15 colon was 6.42% (active); in the test on HT29 colon it was 2.74% (active); with SNB-75 CNS it was 24.9%; with SNB-19 CNS, 17.6%; in the test with U251 CNS it was 14.9%; with SK-MEL-5 melanoma it was -40.3% (active). The growth is 27.1% in the test with UACC-62 melanoma, 13.2% with LOX IMVI melanoma and 73.7% with SK-MEL-28 melanoma.

For the compound `C[C@]12CC[C@H]3[C@@H](C[C@@H]4SC(Nc5ccccc5)=N[C@@]45CC(O)CC[C@]35C)[C@@H]1CCC2O` (some centres undefined), the growth in the test with HCT-15 colon is -30.2% (active); in the test with HT29 colon, -38.5% (active); with SNB-75 CNS it was -5.43% (active); with SNB-19 CNS it was 26.5%; with U251 CNS, -30.1% (active); with SK-MEL-5 melanoma, 34.5%. For the same compound, the results for the growth with UACC-62 melanoma, in the test with LOX IMVI melanoma and with SK-MEL-28 melanoma were 39.8%, -81.5% (active) and 27.3%, respectively.

In the case of `CCCc1cc(O)c2c3c(c(=O)oc2c1)CN(C)CC3`, the growth in the test with HCT-15 colon was 23.2%; in the test with HT29 colon, 10.8%; with SNB-75 CNS, -8.41% (active); in the test with SNB-19 CNS, 44.4%; with U251 CNS, 16.7%; in the test on SK-MEL-5 melanoma it was 42.3%. In addition, the growth in the test on UACC-62 melanoma was 37.8%; in the test with LOX IMVI melanoma, 30.9%; in the test with SK-MEL-28 melanoma it was 56.4%.

For the compound `CN(CCCCN(C)CCOS(C)(=O)=O)CCOS(C)(=O)=O`, the growth in the test on HCT-15 colon is 89.4%; with HT29 colon, 86.9%; with SNB-75 CNS, 88.5%; with SNB-19 CNS, 94.7%; in the test with U251 CNS, 71.8%; with SK-MEL-5 melanoma, 84.4%. Moreover, the growth in the test with UACC-62 melanoma is 56.1%; with LOX IMVI melanoma, 58%; in the test with SK-MEL-28 melanoma, 95.1%.

With `CC[C@H](C)[C@H](NC(=O)C12C3C4C1C1C2C3C41NC)C(=O)N(C)[C@H](C[C@@H](OC(C)=O)c1nc(C(=O)N[C@@H](Cc2ccccc2)C[C@H](C)C(=O)OC)cs1)C(C)C` (some centres undefined), the growth was 18.4% in the test on HCT-15 colon; 2.58% (active) with HT29 colon; 31.4% with SNB-75 CNS; 49.6% in the test with SNB-19 CNS; 11.6% in the test on U251 CNS; 3.34% (active) in the test with SK-MEL-5 melanoma. Besides, the values for the growth in the test with LOX IMVI melanoma and in the test with SK-MEL-28 melanoma were 15.7% and 58.1%, respectively.

As for `ClCCN(CCCl)c1nc(Cl)c(C2CC(c3ccccc3)=NN2c2cc(Cl)cc(Cl)c2)s1` (centres undefined), the growth with HCT-15 colon is 104%; in the test with HT29 colon, 101%; in the test on SNB-75 CNS it was 96.4%; in the test with SNB-19 CNS it was 98.7%; with U251 CNS, 99.4%; in the test on SK-MEL-5 melanoma it was 102%. The values for the growth in the test on UACC-62 melanoma, in the test with LOX IMVI melanoma and in the test with SK-MEL-28 melanoma were 92.9%, 99.2% and 106%, respectively.

In the case of `COP(=O)(OC)C(O)c1ccc(Cl)cc1` (centres undefined), the growth is 102% with HCT-15 colon; 96.1% in the test on HT29 colon; 89.4% with SNB-75 CNS; 110% with SNB-19 CNS; 94.3% in the test on PC-3 prostate; 98.7% with SK-MEL-5 melanoma. Also, the results for the growth in the test on UACC-62 melanoma, in the test on LOX IMVI melanoma and in the test with SK-MEL-28 melanoma were 101%, 96.8% and 109%, respectively.

These data come from PubChem BioAssay (NCI).
